Seven compounds from PubChem BioAssay (Tox21) can be followed below.

A number with no mark means an inactive call. Inconclusive results are not listed. Activity calls are given as the source filed them. Unless noted, calls follow the shape of the dose curve; as a rule, active = well fitted curve in the direction sought with a large enough effect in the repeat runs; inconclusive = weak or mixed curves; inactive = no such curve, though single readings can be large; an effect the other way counts as inactive or inconclusive.

A short description of assay [1]: qHTS RealTime-Glo MT Cell Viability Assay in HEK293 cells - 0 hour (AID 1224880). Also: nearly all actives have a fitted effect of over 45% in size. Also: potency is read from the fitted curve at half-maximal effect. As to activity change, negative = cytotoxicity: top concentration of the series differs between compounds. A digest of the protocol: (§1)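 Luminescence, which tracks viable cell number through reduction of the prosubstrate to a NanoLuc substrate, was read over continuous 37 C culture. Cells (600/well) were premixed with reagent and rested 5 h before 23 nL of compound in DMSO was pinned.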
(In general: In qHTS, concentration-response curves come from the screen itself.)

Assay [2] in a line: A CellTox Green Cytotoxicity Assay to monitor cytotoxicity in HEK293 cells - 32 hour (AID 1224881). Also: nearly all actives have a fitted effect of over 40% in size. Also: potency is read from the fitted curve at half-maximal effect. In short, it runs like this:
(§2)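 Fluorescence from a DNA-binding dye excluded by viable cells was measured repeatedly in the same HEK293 wells (600 cells/well) during continuous compound exposure at 37 C. Each assay gives one read point: 0, 8, 16, 24, 32 or 40 h.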

The nature of assay [3]: A CellTox Green Cytotoxicity Assay to monitor cytotoxicity in HepG2 cells - 0 hour (AID 1224882). Also: nearly all actives have a fitted effect of over 35% in size. Also: potency is read from the fitted curve at half-maximal effect. A digest of the protocol:
(§3)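 Real-time cytotoxicity: fluorescence of a cell-impermeant cyanine dye binding DNA of dead HepG2 cells, measured repeatedly (0–40 h) during compound exposure at 37 C. Cells seeded 600/well with reagent, dosed after 5 h.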

Assay [4] in a line: A CellTox Green Cytotoxicity Assay to monitor cytotoxicity in HEK293 cells - 8 hour (AID 1224884). Also: nearly all actives have a fitted effect of over 35% in size. Also: potency is read from the fitted curve at half-maximal effect. In short, it runs like this:
as §2

Assay [5] can be described thus: qHTS RealTime-Glo MT Cell Viability Assay in HepG2 cells - 16 hour (AID 1224885). Also: nearly all actives have a fitted effect of over 50% in size. In short, it runs like this: (§4)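 Cells + NanoLuc/prosubstrate dispensed (600 cells/well) → 5 h at 37 C/5% CO2 → compounds in DMSO transferred → 40 h incubation at 37 C, luminescence read at 0, 8, 16, 24, 32, 40 h.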
Assay [6] is described as follows: qHTS RealTime-Glo MT Cell Viability Assay in HEK293 cells - 24 hour (AID 1224886). Also: top concentration of the series differs between compounds; nearly all actives have a fitted effect of over 50% in size. A digest of the protocol: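 Tox21 10K qHTS, HEK293, 600 cells/well, RealTime-Glo reagent co-dispensed with cells; 5 h preincubation, compound by pintool, 37 C, luminescence at 0–40 h.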
The nature of assay [7]: qHTS RealTime-Glo MT Cell Viability Assay in HEK293 cells - 8 hour (AID 1224887). Also: nearly all actives have a fitted effect of over 50% in size. Also: potency is read from the fitted curve at half-maximal effect. As to activity change, negative = cytotoxicity: top concentration of the series differs between compounds. In short, it runs like this:
as §1

Assay [8] is described as follows: A CellTox Green Cytotoxicity Assay to monitor cytotoxicity in HEK293 cells - 16 hour (AID 1224888). Also: nearly all actives have a fitted effect of over 35% in size. Also: potency is read from the fitted curve at half-maximal effect. In short, it runs like this: as §2
Assay [9] in a line: qHTS RealTime-Glo MT Cell Viability Assay in HepG2 cells - 0 hour (AID 1224889). Also: nearly all actives have a fitted effect of over 50% in size. Also: potency is read from the fitted curve at half-maximal effect. A digest of the protocol: as §4
A short description of assay [10]: A CellTox Green Cytotoxicity Assay to monitor cytotoxicity in HepG2 cells - 8 hour (AID 1224890). Also: nearly all actives have a fitted effect of over 45% in size. Also: potency is read from the fitted curve at half-maximal effect. A digest of the protocol: as §3
Assay [11] can be described thus: qHTS assay to identify small molecule antagonists of the estrogen receptor alpha (ER-alpha) signaling pathway using the BG1 cell line in the presence of 0.1 nM 17-beta-estradiol - cell viability counter screen (AID 1259241). Also: nearly all actives have a fitted effect of over 40% in size. A digest of the protocol:
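Viability in VM7Luc4E2 cells after 22 hr compound exposure under 0.1 nM 17beta-estradiol stimulation, by CellTiter-Fluor.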

A short description of assay [12]: qHTS assay to identify small molecule antagonists of the androgen receptor (AR) signaling pathway using the MDA cell line in the presence of 0.5 nM R1881 - cell viability counter screen (AID 1259242). Also: nearly all actives have a fitted effect of over 45% in size. In short, it runs like this: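 Live-cell protease activity was measured by CellTiter-Fluor fluorescence after 30 min. Before that, MDA-kb2 MMTV-luciferase cells had 16 hr at 37C without CO2, exposed to test compounds and 0.5 nM R1881 final.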

The target of assay [13] is Estrogen receptor (Homo sapiens) (UniProt P03372). Nature of the assay: qHTS assay to identify small molecule antagonists of the estrogen receptor alpha (ER-alpha) signaling pathway using the BG1 cell line in the presence of 0.1 nM 17-beta-estradiol (AID 1259244). Also: nearly all actives have a fitted effect of over 50% in size. In short, it runs like this: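 Luciferase luminescence (ONE-Glo, 30 min at room temperature) was read after 22 hr at 37C exposure to compounds plus 17beta-estradiol at 0.1 nM final. Cells were VM7Luc4E2 with endogenous ER-alpha and an ERE-driven luciferase, pre-cultured 5 days in hormone-depleted medium.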
Sequence of Estrogen receptor (Homo sapiens) (P03372 whole entry, looked up): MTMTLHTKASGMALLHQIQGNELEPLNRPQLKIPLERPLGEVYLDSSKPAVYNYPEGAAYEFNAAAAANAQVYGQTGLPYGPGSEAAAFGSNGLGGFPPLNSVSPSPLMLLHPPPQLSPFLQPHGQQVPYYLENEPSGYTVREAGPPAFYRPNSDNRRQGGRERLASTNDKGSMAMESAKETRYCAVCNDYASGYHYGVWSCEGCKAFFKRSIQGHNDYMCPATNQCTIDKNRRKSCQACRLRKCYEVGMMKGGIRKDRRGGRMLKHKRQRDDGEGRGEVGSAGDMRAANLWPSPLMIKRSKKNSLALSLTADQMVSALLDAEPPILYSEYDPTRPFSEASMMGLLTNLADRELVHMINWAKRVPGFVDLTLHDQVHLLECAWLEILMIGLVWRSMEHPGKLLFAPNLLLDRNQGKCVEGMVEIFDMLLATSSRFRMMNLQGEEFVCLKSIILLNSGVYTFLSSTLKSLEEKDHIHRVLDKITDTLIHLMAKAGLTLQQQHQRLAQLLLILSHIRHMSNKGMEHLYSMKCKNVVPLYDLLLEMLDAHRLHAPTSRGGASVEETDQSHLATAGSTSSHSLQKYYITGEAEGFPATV

Assay [14] can be described thus: qHTS assay to identify small molecule phospholipidosis (PLD) inducers (AID 1259344; active = well fitted curve in the direction sought with a large enough effect; an effect the other way counts as inactive or inconclusive; also: potency is read from the fitted curve at half-maximal effect). A digest of the protocol: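 Read-out is LipidTOX Red fluorescence (ex 595/em 615) imaged in HepG2 cells after 24 h compound exposure at 37 C, with Hoechst nuclear counterstain (ex 352/em 461) allowing per-cell normalisation.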
Assay [15] is described as follows: qHTS assay to identify small molecule HDAC inhibitors (AID 1259364). Also: nearly all actives have a fitted effect of over 45% in size. Also: potency is read from the fitted curve at half-maximal effect. As to activity change, negative = inhibition: top concentration of the series differs between compounds. In short, it runs like this: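 Luminescence read after 30 min room-temperature HDAC-Glo incubation measures cellular class I/II HDAC activity. Compounds were applied for 2 hr at 37 C to HCT-116 wild-type cells seeded the day before.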
Assay [16] can be described thus: qHTS assay to identify small molecule HDAC inhibitors - cell viability counter screen (AID 1259365). In short, it runs like this:
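Cytotoxicity was gauged in wild-type HCT-116 cells after a brief 2hr treatment with DMSO-dissolved compounds at 37C and 5% CO2, using CellTiter-Glo luminescence developed for 30min at room temperature.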

The nature of assay [17]: qHTS assay to identify small molecule agonists of the sonic hedgehog signaling (Shh) pathway - cell viability counter screen (AID 1259366). Also: nearly all actives have a fitted effect of over 50% in size. Also: potency is read from the fitted curve at half-maximal effect. In short, it runs like this: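 Stable Gli1-Luc NIH/3T3 clone, 2,000 cells/well. Compound exposure 24hr at 37C. Read-out: CellTiter-Fluor fluorescence.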
Assay [18] is described as follows: qHTS assay to identify small molecule antagonists of the sonic hedgehog signaling (Shh) pathway - cell viability counter screen (AID 1259367). Also: nearly all actives have a fitted effect of over 55% in size. A digest of the protocol: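 Fluorescence read-out (CellTiter-Fluor, 1 hr at 37C) taken after 23 hr compound treatment of 3T3 Gli1-Luc cells stimulated with conditioned medium. Cells were seeded at 2,000 per well and pre-incubated 4 hr.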

The nature of assay [19]: A CellTox Green Cytotoxicity Assay to monitor cytotoxicity in HepG2 cells - 32 hour (AID 1224883). Also: nearly all actives have a fitted effect of over 50% in size. A digest of the protocol:
as §3
% is scaled to controls: 0 for no effect and ±100 for the full control effect.

As for `Nc1ccc(S(=O)(=O)Nc2ccnn2-c2ccccc2)cc1`, the activity change, negative = cytotoxicity in assay [1] is 3.82% [at 15.8 µM]; in [6], 7.4% [at 15.8 µM]; in [7], 7.76% [at 15.8 µM]; in assay [9], -1.91% [at 15.8 µM]; in assay [11], 0.0467% [at 19 µM]; in assay [16], 2.68% [at 19 µM]. Also, the Potency entry in assay [2], in assay [14] and in assay [18] was “inactive” throughout. In assay [3], the cytotoxicity was 3.97% [at 15.8 µM]. Moreover, the results for the cytotoxicity increase in assay [4] and in [10] were 1.9% [at 15.8 µM] and 0.943% [at 15.8 µM], respectively. The activity change, negative = cytotoxic in assay [5] is -1.35% [at 15.8 µM]. In addition, the activity change in assay [8] is 2.29% [at 15.8 µM, hits give high values]. The viability change, negative = cytotoxic in [12] was 0.287% [at 19 µM]; in assay [17], 10.6% [at 19 µM]. Further, the activity change, negative = inhibition in assay [13] is 0.724% [at 19 µM]; in [15], -2.22% [at 19 µM].
In the case of `O=C1CCCCCCCCCCCN1`, the Potency result in [1], in assay [2], in assay [3], in assay [4], in assay [5] and in assay [6] was “inactive” in each case. Further, the Potency result in assay [7], in assay [8], in assay [9], in assay [10], in assay [12] and in assay [15] was “inactive” in each case. For the same compound, the Potency entry in assay [17] and in assay [18] was “inactive” throughout. The outcome in assay [11], in [13] and in assay [16] was inactive.
With `Cc1nc2c([nH]1)c(=O)n(C)c(=O)n2Cc1ccco1`, the Potency result in assay [1], in assay [2], in [3], in assay [4], in assay [5] and in [6] was “inactive” in each case. In addition, the Potency entry in [7], in assay [8], in assay [9], in [10], in assay [12] and in assay [14] was “inactive” in each case. The Potency entry in assay [15], in [17] and in assay [18] was “inactive” in each case. In addition, the outcome in assay [11], in assay [13] and in assay [16] was inactive.
As for `CN(C)CCCSc1ccccc1NC(=O)/C=C/c1ccccc1`, the Potency entry in assay [1], in assay [5], in assay [6], in assay [7], in assay [9] and in assay [12] was “inactive” each time. Moreover, the Potency entry in assay [14], in assay [17] and in assay [18] was “inactive” in each case. The Potency in assay [2] is 19 µM (active); in assay [3] it was 19 µM (active); in assay [4] it was 16.9 µM (active); in [8], 16.9 µM (active); in assay [10], 19 µM (active); in assay [15] it was 8.41 µM (active). Moreover, the outcome in assay [11], in assay [13] and in assay [16] was inactive.
In the case of `OCCCC1CCCCC1`, the Potency result in assay [1], in assay [2], in [3], in assay [4], in assay [5] and in [6] was “inactive” each time. The Potency result in [7], in assay [8], in assay [9], in [10], in [12] and in [15] was “inactive” in each case. In addition, the Potency entry in assay [17] and in [18] was “inactive” in each case. Further, the outcome in assay [11], in assay [13] and in assay [16] was inactive.
Consider `CC(=O)OCC(=O)[C@@]1(O)CC[C@H]2[C@@H]3CCC4=CC(=O)CC[C@]4(C)[C@H]3C(=O)C[C@@]21C`, for which the values for the Potency in assay [1] and in [9] were 6.01 µM (active) and 1.07 µM (active), respectively. Moreover, the Potency result in assay [2], in assay [3], in assay [4], in assay [5], in assay [6] and in assay [7] was “inactive” in each case. In addition, the Potency entry in assay [8], in assay [10], in assay [12], in assay [15], in assay [17] and in assay [18] was “inactive” in each case. Moreover, the outcome in assay [11], in assay [13] and in [16] was inactive.
Take `COc1ccc(CCN(C)CCCC(C#N)(c2cc(OC)c(OC)c(OC)c2)C(C)C)cc1OC` (stereo not given): the Potency result in assay [1], in assay [2], in assay [3], in assay [19], in assay [4] and in assay [5] was “inactive” each time. Also, the Potency result in assay [8], in assay [9], in [10], in assay [12] and in assay [15] was “inactive” each time. Besides, the Potency in [7] was 21.3 µM (active); in [14], 5.62 µM (active); in assay [17], 15 µM (active). For the same compound, in [16], the call was inactive.
